Only some compounds are listed: those with a hit (about 32% of all), similar ones and a draw of the others.
CYP2C19 inh: blockers of cytochrome P450 2C19 activity – biochemical, luminescence, ADME assay, primary screen; P33261; CYP2C19 Supersomes, luciferin-H EGE luminescence, 30 min; inhibition, % at 5 µM; 96,000 compounds, 21% hits; AID 778, 2007;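 active = CYP2C19 inhibition above a set limit at 5 µM in the primary screen, cut at about 50% in these data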;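 also: plate controls were negative control wells for no effect and 2.5 mM tranylcypromine positive control for full effect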
PostGolgi ctrl: growth inhibition of yeast control strain, primary screen, counter-screen for post-Golgi transport modulator project; efflux-deficient yeast background strain, growth absorbance A615, 16 h; inhibition, % at 10 µM; 98,000 compounds, 5% hits; AID 738, 2007
CYP2C9 activ: human CYP2C9 activators, primary screen, biochemical, luminescence | Cytochrome P450 2C9 (Homo sapiens), P11712 | recombinant CYP2C9, luciferin-H conversion; hits give high values; factor 1 = untreated enzyme, 0 = blocked | activation factor at 5 µM | 96,000 compounds, 1.4% hits;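 active = activation factor of 2 or more for CYP2C9 at a 5 µM dose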;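 also: 0 = sulfaphenazole-blocked wells and 1 = vehicle-only wells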
Target sequence (P11712 whole entry, looked up): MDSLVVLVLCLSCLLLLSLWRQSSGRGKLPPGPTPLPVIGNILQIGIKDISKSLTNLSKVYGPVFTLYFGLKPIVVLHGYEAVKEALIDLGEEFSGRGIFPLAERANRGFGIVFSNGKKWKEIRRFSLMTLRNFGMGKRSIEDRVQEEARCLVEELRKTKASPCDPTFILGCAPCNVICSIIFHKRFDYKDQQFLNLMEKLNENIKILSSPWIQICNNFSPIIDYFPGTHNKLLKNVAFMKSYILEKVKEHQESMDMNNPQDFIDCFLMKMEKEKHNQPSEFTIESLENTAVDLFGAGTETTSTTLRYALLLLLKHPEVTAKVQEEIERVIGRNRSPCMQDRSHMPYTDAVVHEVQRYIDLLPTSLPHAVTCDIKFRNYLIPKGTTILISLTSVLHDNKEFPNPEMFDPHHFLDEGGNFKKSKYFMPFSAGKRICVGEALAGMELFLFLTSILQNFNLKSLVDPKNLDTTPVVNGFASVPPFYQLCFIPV
PostGolgi yeast: phenotypic screen on post-Golgi transport, primary screen | post-Golgi transport phenotypic cell assay | inhibition, % at 10 µM | 98,000 compounds, 0.9% hits;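 also: yeast cells grown in 1536-well plates; yeast grown about 18 h at 30C before absorbance read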
CYP2C9 inh: blockers of cytochrome P450 2C9 activity – biochemical, luminescence, ADME assay, primary screen; 96,000 compounds, 20% hits; P11712; AID 777, 2007; CYP2C9 Supersomes, luciferin-H conversion; inhibition, % at 5 µM;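 active = blocking of liver enzyme CYP2C9 beyond about 50% at 5 µM, limit read from the data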
CYP2C19 activ: human CYP2C19 activators, primary screen, biochemical, luminescence. recombinant CYP2C19, luciferin-H EGE luminescence; hits give high values; 0 = fully inhibited enzyme, 1 = untreated enzyme. 96,000 tested, under 10 active. Cytochrome P450 2C19 (Homo sapiens), P33261. activation factor at 5 µM;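 active = activation factor of at least 2 at 5 µM in the primary screen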;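 also: 0 = wells with 2.5 mM tranylcypromine and 1 = vehicle-only wells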
Active calls of the source: *; x = not tested or not shown. Rule as the data show it, unless noted: active = inhibition above about 30%; inactive = the rest.

SMILES	CYP2C19 inh	PostGolgi ctrl	CYP2C9 activ	PostGolgi yeast	CYP2C9 inh	CYP2C19 activ
CCCCn1nnnc1NCc1cccs1	65*	19	0.8	9	18	0.4
C=C(Br)Cn1c(CC)nc2ccccc21	2	-5	1	8	-4	1
COc1ccc(CCNS(=O)(=O)c2ccc3c(c2)oc(=O)n3C)cc1OC	x	12	x	4	x	x
CC(Sc1nc(-c2ccccc2)cc(C(F)(F)F)n1)C(=O)Nc1sc2c(c1C#N)CCC2 (centres undefined)	14	8	0.4	8	64*	0.9
Cc1onc(-c2c(F)cccc2Cl)c1C(=O)Nc1nc2ccccc2[nH]1	57*	10	0.1	1	93*	0.4
CCOc1ccc(NC(=O)NCCCn2c(C)nc3cc(C)c(C)cc32)cc1	35	1	0.2	6	81*	0.6
OC(COc1ccc2ccccc2c1Cl)CN1CCOCC1 (centres undefined)	54*	5	1.2	8	-17	0.5
Cc1sc2ncnc(OCC(=O)NC(C)C)c2c1C	11	0	0.9	-6	7	0.9
COc1ccccc1N=c1oc2c(OC)cccc2cc1C(=O)NCc1ccco1	66*	0	0.4	10	62*	0.3
CC1NC(=O)NC1CCCCC(=O)O (centres undefined)	-4	-16	1	-9	-4	1
COc1ccc(CNc2nc3c(c(=O)n(Cc4ccc(Br)cc4)c(=O)n3C)n2C)cc1	48	25	0.4	6	63*	0.5
COc1ccc(CNC(=O)CN(C(=O)c2ccc(CN3CCOCC3)o2)C2CCCC2)cc1	x	6	x	7	x	x
Cc1csc(-c2cnn(-c3ccccc3)c2NC(=O)c2ccccc2)n1	-12	18	1	2	4	1.1
COc1ccc(N=C(N(C)C)P(=O)(N(C)C)N(C)C)cc1	8	6	1.1	9	-8	0.9
COc1ccc(CCNC(=O)c2c(C)noc2C)cc1	14	3	0.9	9	12	0.9
Cc1cccc(N2CCN(C(=O)C34CC5CC(CC(C5)C3)C4)CC2)c1C	22	51*	0.7	-4	29	0.8
CCc1nnc(NC(=O)CSc2nnc3c4ccccc4n(C)c3n2)s1	10	2	0.4	8	58*	0.9
CCOc1ccccc1-n1nnnc1SCc1nc2ccccc2s1	48	17	1.1	2	-6	0.5
COc1ccc(-n2c(SCC(N)=O)nc3nc4c(cc3c2=O)COC(C)(C)C4)cc1	-5	6	0.9	-5	8	1
NC1=NC2(CCCCC2)n2c(nc3ccccc32)N1	0	14	1	12	1	1
Cc1ccc(C)c(NS(=O)(=O)c2cc(C(N)=O)ccc2C)c1	76*	-3	1	-3	2	0.2
Nc1nc(CSc2nc3ccccc3[nH]2)cs1	76*	5	0.6	7	44	0.2
Cc1ccc(-c2ccc(/C=C(\C#N)C(=O)Nc3cc(C)nn3-c3ccccc3)o2)cc1	10	8	1	1	-4	0.9
CCn1c(SCC(=O)Nc2cc(OC)c(OC)c(OC)c2)nnc1-c1cccs1	19	11	0.5	6	52*	0.8
CCOC(=O)C1CCN(c2c(NCc3ccc(C(=O)NC4CCCC4)cc3)c(=O)c2=O)CC1	7	1	0.4	-1	61*	0.9
SMILES	CYP2C19 inh	PostGolgi ctrl	CYP2C9 activ	PostGolgi yeast	CYP2C9 inh	CYP2C19 activ
CCCOc1ccc(N2C(=O)CC(N3CCCC(C(=O)N4CCCC4)C3)C2=O)cc1 (centres undefined)	-3	-1	0.9	-6	7	1
O=C(C(Cc1ccccc1)n1cccc1)N1CCN(c2ncccn2)CC1 (centres undefined)	43	5	0.3	-3	69*	0.6
O=C(c1cc2cc(Br)cc(Br)c2oc1=O)N1CCCc2ccccc21	-20	-7	1	-4	4	1.2
C#CCn1c(S(=O)(=O)Cc2ccc(C)cc2)nc(-c2ccccc2)c1-c1ccccc1	61*	8	0.3	2	67*	0.4
CN1C(=O)N(C)C2C1N(CN1CCCCC1)C(=O)N2CN1CCCCC1 (centres undefined)	-14	4	1	5	-1	1.1
COc1ccc(-c2cc(-c3cccs3)c(C#N)c(SCC(=O)NCc3ccco3)n2)cc1	48	12	0.2	-14	85*	0.5
CCCn1c(CN2CCCCC2CC)nc2c1c(=O)n(C)c(=O)n2C (centres undefined)	-2	5	0.9	4	13	1
CCOc1cc(C2NC(=O)NC(C)=C2C(=O)NCc2ccccc2)c(Cl)cc1O (centres undefined)	9	1	0.9	19	10	0.9
COc1cccc(C2=NOC(C(=O)N3CCc4ccccc4C3)C2)c1 (centres undefined)	x	8	x	4	x	x
Cc1cc(NC(=O)CSC2=Nc3ccccc3C3=NC(Cc4ccccc4)C(=O)N23)n[nH]1 (centres undefined)	7	8	0.9	-8	12	0.9
CCOC(=O)c1ccc(N2C(=O)C(O)=C(C(C)=O)C2c2ccc(O)c(OC)c2)cc1 (centres undefined)	9	23	0.2	1	81*	0.9
CCCNC(=O)NC(=O)CSc1ccc2c(c1)OCCO2	76*	6	1	10	3	0.2
CCOC(=O)N1CCN(S(=O)(=O)c2ccc3c(c2)oc(=O)n3C)CC1	58*	9	1	-10	0	0.4
Cc1c(C)[n+](=O)c(-c2ccco2)c(C)n1[O-]	17	31*	0.8	-1	17	0.8
COc1ccc(Cl)cc1NC(=O)CC(C)=O	8	8	3.6*	-1	-261	0.9
COc1ccc(S(=O)(=O)N(CCCN2CCOCC2)Cc2cccc3ccccc23)cc1	78*	2	0.7	6	26	0.2
O=C1c2ccccc2C(Nc2ccc(-c3nc4ccccc4[nH]3)cc2)N1Cc1ccco1 (centres undefined)	73*	16	0.1	1	87*	0.3
CCOc1ccc(N/C=C/C(=O)c2ccc(C)cc2)c([N+](=O)[O-])c1	23	28	1.8	5	-80	0.8
CC1(c2ccc3c(c2)OCO3)NC(=O)N(CC(=O)NCCC2=CCCCC2)C1=O (centres undefined)	9	-4	0.8	-1	19	0.9
COc1ccc(-c2nn(C)c(=O)c3ccccc23)cc1NC(=O)COc1ccc(C)cc1	26	-2	0.8	6	17	0.7
O=C(N/N=C/c1cc([N+](=O)[O-])ccc1N1CCNCC1)c1ccc([N+](=O)[O-])cc1	6	4	1	-7	4	0.9
Nc1nc(SCC(=O)NC2CCCCCC2)[nH]c(=O)c1-c1ccccc1	2	3	1.2	7	-24	1
C=CCn1c(Cc2nc3ccc(Cl)cc3[nH]2)n[nH]c1=S	98*	0	0.7	3	32	0
